# The list is not random: actives were taken first. Their share in the collection is about 2.9%.
# PP1 counter: PP1-alpha (human) inhibition in PP5 counter-screen. inhibition, % at 6.7 µM. purified PP1alpha, OMFP fluorescence. AID 2235. P62136. hit rate 0.9% among 320,000;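 active means inhibition above the mean inhibition of all tested compounds plus 3 SD, computed separately for each screening campaign, cut at about 15% in these data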
# NadD block: NadD (S. aureus) enzyme inhibition; purified NadD enzyme, colorimetric absorbance read-out; inhibition, % at 20 µM; hit rate 0.78% among 360,000; AID 602399; in the data active means inhibition above about 26%
# Exocytosis inh: lytic granule exocytosis inhibition; TALL-104 LAMP-1 surface exposure, flow cytometry; cells stimulated with thapsigargin and PMA; inhibition, % at 10 µM; hit rate 0.66% among 360,000;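 active means inhibition above about 55%, limit read from the data; inconclusive means no clear call, values can overlap the other calls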
# Beta2AR agonist: agonists of human beta-2 adrenergic receptor inducing internalization; P07550; hit rate 0.43% among 340,000; Am2.2-beta2AR cells, FAP receptor internalization, flow cytometry; response, % (no concentration beside the values);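 active means response above a set limit, near 3 SD of response in nonfluorescent compounds, cut at about 42% in these data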
# GRK2 inh: blocks RNA aptamer binding to human GRK2; AID 488847; hit rate 0.59% among 330,000; bead flow cytometry, FAM-aptamer displacement from GRK2; inhibition of aptamer binding, % at 10 µM;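 active means inhibition of aptamer binding above 40%, roughly 3 SD of noise, on plates passing a quality check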;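 further: median bead fluorescence of bound FAM aptamer so fluorescent compounds give negative values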
# Target sequence (P25098 whole entry, looked up): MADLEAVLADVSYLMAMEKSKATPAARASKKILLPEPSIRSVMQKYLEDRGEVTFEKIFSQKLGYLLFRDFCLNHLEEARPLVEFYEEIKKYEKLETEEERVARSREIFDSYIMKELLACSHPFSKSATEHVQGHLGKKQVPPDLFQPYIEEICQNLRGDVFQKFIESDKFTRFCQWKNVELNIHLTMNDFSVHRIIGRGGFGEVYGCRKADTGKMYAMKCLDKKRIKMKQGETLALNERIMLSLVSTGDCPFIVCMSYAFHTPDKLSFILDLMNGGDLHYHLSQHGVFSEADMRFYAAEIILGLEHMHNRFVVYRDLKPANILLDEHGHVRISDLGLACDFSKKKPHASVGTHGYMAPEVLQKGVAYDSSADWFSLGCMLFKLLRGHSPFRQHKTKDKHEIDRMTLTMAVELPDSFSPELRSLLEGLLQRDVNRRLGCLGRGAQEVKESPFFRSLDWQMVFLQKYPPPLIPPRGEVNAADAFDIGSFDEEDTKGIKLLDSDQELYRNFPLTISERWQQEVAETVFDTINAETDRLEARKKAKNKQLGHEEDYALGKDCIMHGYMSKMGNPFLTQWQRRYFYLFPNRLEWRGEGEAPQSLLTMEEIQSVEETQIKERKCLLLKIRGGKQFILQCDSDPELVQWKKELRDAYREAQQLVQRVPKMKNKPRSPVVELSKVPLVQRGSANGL
# A number is an active result; n = inactive; u = inconclusive; x = no result given.
SMILES,PP1 counter,NadD block,Exocytosis inh,Beta2AR agonist,GRK2 inh
CC(C)C(=O)NC(C)C(c1cccs1)N1CCN(c2ccccc2)CC1 (configuration not stated),n,n,n,n,n
N#Cc1c(NC(=O)c2ccc([N+](=O)[O-])o2)sc2c1CCC2,n,n,n,n,n
N#Cc1c(Sc2ncc(C(F)(F)F)cc2Cl)nsc1C/C=N\OCc1ccccc1Br,n,46,n,n,n
COc1cc([N+](=O)[O-])ccc1-c1ccc(/C=C2\C(=O)ON=C2c2ccccc2)o1,x,45,n,n,x
CCCCCCC(=O)N(O)C1CC(=O)N(c2ccc(Cl)cc2)C1=O (configuration not stated),n,n,72,n,n
CCN1/C(=C/C=C/C=C/c2sc3ccccc3[n+]2CC)Sc2ccccc21,46.9,x,x,x,89.0
COc1ccc(CN2C(=O)C(CC(C)C)Nc3ncnc(N4CCCCC4)c32)cc1 (configuration not stated),16,n,n,n,n
O=C(CSc1nnc(COc2ccc(F)cc2)o1)N1c2ccccc2CCc2ccccc21,n,n,n,n,n
COC(=O)C1=C(C)NC(=O)/C1=C\c1cc(C)n(-c2cccc(C)c2)c1C,n,32,n,n,n
CN(C)c1ccc(C(=O)N/N=C/c2cc(Br)cc(Br)c2O)cc1,n,32,n,n,n
COC(=O)c1sc(N2C(=O)C(O)=C(C(=O)c3ccc(C)o3)C2c2ccc(OC)c(OC)c2)nc1C (configuration not stated),x,n,n,n,n
COc1ccc(NC(=O)/C(Cl)=C(/Cl)S(=O)Cc2ccccc2Cl)cn1 (configuration not stated),x,x,x,57.9,x
COc1cc(/C(C)=N/NC(=O)c2cccc(S(=O)(=O)N3CCCC3)c2)cc(OC)c1OC,n,n,n,n,50.0
Cc1ccc(S(=O)(=O)NCc2ccc3c(c2)cc(C)n3C)cc1,n,n,n,n,n
CCC1=NN2C(=N)/C(=C\c3ccc(OCCOc4ccc(NC(C)=O)cc4)c(OC)c3)C(=O)N=C2S1,n,n,n,n,n
CCC(=O)Nc1cccc(C(=O)/C=C/c2ccccc2)c1,n,n,n,54,n
COc1ccc(C(=O)c2ccc(Cl)c([N+](=O)[O-])c2)cc1,n,n,n,48,n
C[C@@H]1CN([C@H](C)CO)C(=O)CCCn2nncc2CO[C@@H]1CN(C)C(=O)Nc1ccc2c(c1)OCO2,x,n,n,x,x
CC(Sc1ccc2ccccc2n1)C(=O)O (configuration not stated),x,n,n,n,x
COc1ccc(C2OCC(C)(C)CO2)cc1OC,x,n,n,n,x
CC(=O)Nc1ccc2c(c1)Cc1cc(N3C(=O)C=CC3=O)ccc1-2,x,n,n,44,x
O=C1S/C(=C/c2ccc(N3CCOCC3)o2)C(=O)N1Cc1ccc(F)cc1,n,n,77.9,n,n
CC12CCC(=O)N1C(C(=O)NNC(=O)COc1ccc(Br)cc1)CS2 (configuration not stated),n,n,n,n,n
O=C(CC(=O)c1cc(Cl)ccc1O)c1ccccc1,n,n,n,n,n
Cc1nn(CC2CC2)c(=O)n1-c1ccc(Oc2ccccc2)cc1,n,n,n,n,n
SMILES,PP1 counter,NadD block,Exocytosis inh,Beta2AR agonist,GRK2 inh
O=C(COC(=O)c1ccc2c(c1)C(=O)N(c1cccc3ncccc13)C2=O)c1ccc(Cl)cc1,n,n,n,63.2,n
Cc1ccc(SC2=C(Sc3ccc(C)cc3)C(=O)c3ccccc3C2=O)cc1,n,n,93,n,n
O=C1C=C(c2ccccc2)C(=O)N1Nc1ccccc1,n,n,59,n,n
COC(=O)/C=C1\SC(=NC(=O)c2ccc(-c3ccccc3)cc2)NC1=O,x,31,n,n,n
O=C(O)CCCCCNS(=O)(=O)c1ccc2c3c(cccc13)C(=O)N2,x,n,n,n,n
Cc1ccc(S(=O)(=O)/N=C(\Sc2ccccc2)c2ccccc2)cc1,n,n,65,n,n
CCN(C(=O)COC(=O)/C=C/c1ccco1)C1CCCCC1,x,n,n,n,49
COc1ccc(C(=O)C2CCCN(Cc3c(F)ccc(F)c3F)C2)c(OC)c1 (configuration not stated),n,n,n,n,n
COC(=O)/C=C1\SC(=NC(=O)c2ccc(OC)cc2)NC1=O,n,n,n,n,n
COc1ccc(Nc2nc(N)nc(CCl)n2)cc1,n,n,57,n,n
O=C(O)c1ccc(/C=N\Nc2ccc(S(=O)(=O)N3CCOCC3)cc2[N+](=O)[O-])cc1,n,n,n,n,n
CCn1c(SCC(=O)NNC(=O)c2ccc(OC)cc2)nnc1-c1cccnc1,n,n,n,n,n
COc1ccc2ncc(S(=O)(=O)c3ccccc3)c(N3CCN(c4ccccc4)CC3)c2c1,n,n,n,n,n
COc1ccc2nc(C)cc(N/N=C/c3cccc(OC)c3O)c2c1,n,n,n,n,n
O=C(Nc1ccncc1)C1CCN(S(=O)(=O)c2cccc(C(F)(F)F)c2)CC1,n,n,n,n,n
Cc1ccc(C)c(NC(=S)NCCc2ccc(F)cc2)c1,n,n,n,n,n
O=C1/C(=C/c2ccccc2F)SC(=S)N1CC(=O)N1CCCCC1c1cccnc1 (configuration not stated),n,n,n,n,n
CCc1cccc(CC)c1NC(=O)COC(=O)c1cccc(-c2ccc(OC(C)=O)cc2)c1,n,n,n,n,100
Cc1ccc(F)cc1C(=O)N1CCCC1(C)C(=O)NCC(C)C (configuration not stated),x,n,n,x,x
Cc1ccc(-c2cc(C(=O)NC3=NCCS3)c3cc(Br)ccc3n2)o1,19.4,x,x,x,n
O=C(CSc1ncnc2ccccc12)Nc1cc(S(=O)(=O)N2CCCCC2)ccc1Cl,16,n,n,n,n
Nc1cccc2c1C(=O)N(C(=O)/C=C/c1ccc(F)cc1)C2=O,n,n,n,87,n
COC1=CC(=O)C(C2CC(=O)c3c(O)cc(O)cc3O2)=CC1=O (configuration not stated),x,n,67,n,x
O=C(O)CCCN1C(=O)/C(=C\c2ccc(-c3nc4ccccc4s3)o2)SC1=S,n,n,76,53,n
COc1ccc(OCCOc2ccc(/C=C3\C(=N)N4N=C(C)SC4=NC3=O)cc2)cc1,n,68,n,n,n
SMILES,PP1 counter,NadD block,Exocytosis inh,Beta2AR agonist,GRK2 inh
CC(=O)Oc1ccc(-c2cccc(C(=O)O)c2)cc1,n,n,n,n,n
C(=N\Nc1nc(-c2ccccc2)cs1)/c1ccncc1,n,n,n,n,n
COc1ccccc1OCC(O)Cn1c(Br)nc2c1c(=O)[nH]c(=O)n2C (configuration not stated),n,n,n,n,n
O=[N+]([O-])/C=C/c1cn(Cc2ccc(Cl)cc2)c2ccccc12,16,n,n,n,n
COc1ccc(NC(=O)c2cccc3c2C(=O)c2ccc(-c4ccc(F)cc4OCc4ccccc4)cc2S3(=O)=O)cc1,x,29.8,n,n,n
N[C@@H](Cc1ccc(O)c(O)c1)C(=O)O,x,n,n,n,x
OCc1ccccc1CNCc1ccccc1,n,n,n,n,n
CC[C@@H](C(=O)[C@@H](C)[C@@H](O)[C@H](C)CCc1ccc(C)c(O)c1C(=O)O)[C@H]1O[C@](CC)([C@H]2CC[C@](O)(CC)[C@H](C)O2)C[C@@H]1C,n,n,n,86,n
CN(C(=O)COC(=O)CNC(=O)c1ccccc1F)C1CCCCC1,n,n,n,n,n

# Compound activity: PubChem, several laboratories
